Screens as filed in PubChem BioAssay.
Most compounds without a hit are left out; they make up all but 3.2% or so of the library.
SMARCA2 activ = activators of SMARCA2 function | MG213 cells, MMTV-luciferase reporter, dexamethasone, overnight | activation, % at 9.1 µM | 1% of 370,000 active | AID 652017; in the data active means activation above about 7.8%;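 further: 0% = vehicle wells and 100% = reference activator wells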
esBAF inh = blocks esBAF chromatin remodeling in mouse ES cells. Bmi1-luciferase knock-in reporter, 24 h; 100% = twice the neutral-well signal. reporter increase, % at 12.5 µM. 2% of 350,000 active. AID 602393; in the data active means activation above about 40%;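 further: 0% = median of the plate's neutral control wells and 100% = double that signal; a rise in the Bmi1 reporter signal indicates esBAF inhibition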
CDK5 p35 inh = inhibitors of human CDK5/p35 kinase; Q00535+Q15078; Recombinant CDK5/p35, ADP-Glo luminescence, 60 min; inhibition, % at 10 µM; 0.01% of 330,000 active; AID 488839;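 active means highest replicate inhibition of at least 50% and at least 75% of replicates reaching 50%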;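 further: plate controls were DMSO neutral control for no effect and GW8510 at 10 µM for full effect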
Rtt109 Vps75 = C. albicans Rtt109 histone acetyltransferase inhibition | purified Rtt109/Vps75, ThioGlo CoA-SH fluorescence, 4 h | inhibition, % at 34.9 µM | 0.16% of 330,000 active | AID 540336;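 active means inhibition of at least 50% in every replicate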
Target sequence (Q5AAJ8 whole entry, looked up): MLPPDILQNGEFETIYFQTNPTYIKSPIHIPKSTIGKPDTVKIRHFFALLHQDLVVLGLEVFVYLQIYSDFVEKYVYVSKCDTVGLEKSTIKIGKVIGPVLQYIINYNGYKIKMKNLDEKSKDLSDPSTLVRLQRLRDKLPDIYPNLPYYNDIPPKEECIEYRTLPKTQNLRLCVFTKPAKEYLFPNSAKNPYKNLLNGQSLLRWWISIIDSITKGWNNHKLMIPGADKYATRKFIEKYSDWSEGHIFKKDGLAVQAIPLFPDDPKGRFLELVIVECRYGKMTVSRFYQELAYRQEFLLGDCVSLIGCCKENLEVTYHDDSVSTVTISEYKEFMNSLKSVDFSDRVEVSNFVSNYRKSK
DYRK1A inh = Dyrk1A (rat) kinase inhibition; inhibition, % at 12.5 µM; 0.43% of 310,000 active; ADP-Glo luminescence, NFATc1 peptide; in the data active means inhibition above about 50%;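 further: plate controls were vehicle with enzyme for no effect and no enzyme for full effect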
dFosB activator = enhances mouse delta FosB homodimer DNA binding. purified delta FosB, TAMRA-CDK5 oligo fluorescence polarization; percent of positive-control signal above neutral wells. activation, % at 25 µM. 0.99% of 340,000 active. AID 493131;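 active means mean activation above about 17%, with every replicate also reaching it, limit read from the data, passing the limit was not always enough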
Active calls of the source: *; / = not tested or not shown.

SMILES	SMARCA2 activ	esBAF inh	CDK5 p35 inh	Rtt109 Vps75	DYRK1A inh	dFosB activator
CCc1ccc2nc(/N=C(\N)NC(=O)c3ccccc3)nc(C)c2c1	7.9*	44	-2	-14	-1	-7
O=C(Nc1nnc(Cc2ccccc2)s1)c1ccco1	7	46*	0	-4	-6	-5
CCCN1C[C@H](C)[C@H](OC)CN(C)C(=O)c2ccc(NC(=O)c3cccc(OC)c3)cc2OC[C@H]1C	/	2	/	/	/	/
Cc1ccc2nc(Cl)c(/C=C/C(=O)c3ccco3)cc2c1	7	50*	1	6	1	-12
CCOC(=O)c1cc(-c2ccc(OC)cc2)n[nH]1	8	70*	-1	8	0	-7
O=S(=O)(N[C@H]1CC[C@@H](CCn2cc(-c3cccnc3)nn2)O[C@H]1CO)c1ccccc1	/	-2	/	/	/	/
Cc1ccsc1C(=O)Nc1nnc(-c2ccco2)o1	-2	43*	1	4	0	2
CC(C)NC(=O)N(C)C[C@@H]1Oc2ccc(NC(=O)NC3CCCCC3)cc2C(=O)N([C@H](C)CO)C[C@@H]1C	/	-2	/	/	/	/
COc1ccc(NC(=O)Nc2ccc3c(c2)C(=O)N([C@@H](C)CO)C[C@@H](C)[C@H](CN(C)S(=O)(=O)c2ccc(F)cc2)OCCCC[C@@H](C)O3)cc1	/	12	/	/	/	/
CN1C[C@H]2[C@@H](c3ccccc31)[C@H](CO)N2C(=O)Nc1cccc(F)c1	/	6	/	/	/	/
CCNC(=O)[C@@H]1[C@@H](CO)[C@@H]2Cn3c(ccc(C4=CCCC4)c3=O)[C@H]1N2Cc1cccnc1	/	-6	/	/	/	/
COC(=O)c1ccc(Sc2nnnn2-c2ccccc2)c([N+](=O)[O-])c1	-3	46*	0	-6	6	7
C[C@H]1CCCCO[C@H](CN(C)C(=O)Cc2ccccc2)[C@@H](C)CN([C@@H](C)CO)C(=O)c2cc(NC(=O)C3CCCCC3)ccc2O1	/	0	/	/	/	/
CO[C@H]1CN(C)C(=O)c2cc(NC(=O)c3ccccc3)ccc2OC[C@H](C)N(CC2CC2)C[C@H]1C	/	-5	/	/	/	/
CN(C)CCCN(C(=O)c1ccc2c(c1)CCCC2)c1nc2ccc(Cl)cc2s1	-7	/	0	1	-1	6
O=C(Nc1ccc(N2CCCC2)cc1)c1cccc(F)c1	2	3	0	13	2	19*
CC(C)NC(=O)Nc1cccc2c1O[C@@H](CN(C)S(=O)(=O)c1ccccc1)[C@@H](C)CN([C@@H](C)CO)C2=O	/	3	/	/	/	/
O=C(Nc1ncc(Cc2cccc(Cl)c2Cl)s1)C1CCCO1 (stereo unspecified)	4	85*	0	-1	-3	5
CCC(C)NC(=O)c1cc(-c2ccccc2O)on1 (stereo unspecified)	5	57*	-1	4	5	-5
NC(=O)NC(=O)C(Nc1ccc(N2CCCCC2)cc1)c1ccccc1 (stereo unspecified)	-3	51*	1	-2	14	-1
O=C(Nc1ccc(F)cc1)C(c1cccc(F)c1)N1CCN(C(=O)c2ccco2)CC1 (stereo unspecified)	2	/	/	/	/	/
COc1ccc(-c2nn(-c3ccccc3)cc2/C=N/NC(=O)c2ccc(Br)o2)cc1	2	2	2	1	3	-1
COc1cccc2cc(C(=O)OCC(=O)N3CC(C)OC(C)C3)c(=O)oc12 (stereo unspecified)	3	64*	0	-3	0	9
Cc1ccccc1-c1nc2ccccc2[nH]1	6	58*	3	8	13	1
COc1ccc(OCC(=O)NCCc2c[nH]c3ccccc23)cc1	2	/	-1	-2	1	-5
SMILES	SMARCA2 activ	esBAF inh	CDK5 p35 inh	Rtt109 Vps75	DYRK1A inh	dFosB activator
Cc1cc(Br)ccc1OCC(=O)NNC(=O)CCc1ccccc1	-2	3	-3	-8	0	15
Cc1ccccc1OCC(=O)NCC(=O)OCC(=O)c1ccc([N+](=O)[O-])cc1	2	-7	1	130*	-7	-6
C=CCC1(CC=C)CCCN1C(=O)C1CCC(=O)N(CCc2ccc(OC)cc2)C1 (stereo unspecified)	1	69*	-2	12	-1	-7
O=C(C[C@H]1C[C@@H]2c3cc(NC(=O)CC4CC4)ccc3O[C@@H]2[C@H](CO)O1)NCc1ccc2c(c1)OCO2	/	2	/	/	/	/
CN(C)CC(=O)N1CC[C@@H]2[C@H]1c1cc(Br)ccc1N(C)[C@H]2CO	/	-3	/	/	/	/
COC(=O)C(C)Oc1ccc(-c2nccc(-c3cccs3)n2)cc1 (stereo unspecified)	6	/	-1	10	23	-17
